Only a selection was taken, and hits are over-represented in it overall.
Tg IFNy HTS = T. gondii growth inhibition with IFN-gamma, primary screen, cell-based; Toxoplasma gondii growth in IFN-gamma-treated host cells; active compounds read low; activity change, negative = inhibition, % (no concentration beside the values); actives 3.8% (n = 69,000); in the data active means activity change below about -70%, passing the limit was not always enough;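 further: host cells are HeLa cells infected with Toxoplasma gondii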
A number is an active result; – = inactive; ! = not active in a repeat.

SMILES | Tg IFNy HTS
Cc1noc(C)c1NC(=O)c1ccc(CN2CCCCC2c2ccn(C)n2)cc1 (centres undefined) | –
CCOc1ccc(C2c3[nH]c4ccccc4c3CCN2C(=O)c2cccc(F)c2)cc1 (centres undefined) | -112.8
Nc1ncnc2c1c(-c1cccc(OCc3ccccc3)c1)cn2C1CC(CN2CCCC2)C1 (centres undefined) | -74
Cc1cc(C)c2c(c1)[C@@H](N(Cc1cc(C(F)(F)F)cc(C(F)(F)F)c1)c1nnn(C)n1)CCCN2CC1CCC(C(=O)O)CC1 (some centres undefined) | -81
CC1=C(C(=O)N2CCCC2)C2(CCN(S(=O)(=O)c3cccs3)CC2)OC1=O | –
COc1cccc(-c2nc3c(s2)CN(S(=O)(=O)c2ccc(F)c(Cl)c2)CC3)c1 | –
Clc1ccc(-c2nc(N3CCOCC3)ncc2-c2ncc[nH]2)cc1 | –
COCCC(=O)c1c2c(NC(C)C)ncnc2n2ccccc12 | –
CCC(OC(=O)c1ccco1)C(=O)NCc1ccccc1 (centres undefined) | –
O=C(CCn1nnc2ccccc21)N1CCCC(Cn2ccnc2)C1 (centres undefined) | –
COc1ccc(S(=O)(=O)N(C)C[C@H]2OCCCC[C@H](C)Oc3ccc(NC(=O)Cc4ccccc4)cc3C(=O)N([C@@H](C)CO)C[C@H]2C)cc1 | –
COc1ccc(-c2nc(C)c(CCNS(=O)(=O)c3cc(Cl)ccc3Cl)s2)cc1 | –
NC(=O)c1csc(-c2cccc3ccnn23)n1 | -98
O=C(C1COc2ccccc2O1)N(CCO)Cc1cccs1 (centres undefined) | –
O=C(Sc1ccc(Cl)cc1)c1cccnc1Oc1ccccc1 | -102
COc1cccc(-c2ccncn2)c1OC | –
CC1(C)NC(=O)N(CC(O)CN2C(=O)c3ccccc3C2=O)C1=O (centres undefined) | –
CC(C)n1ccc(-c2cc(C(=O)C3CC3)c3ccccn23)n1 | –
C[C@@H]1C(SC2CN(C3=NCCS3)C2)=C(C(=O)OCOC(=O)C(C)(C)C)N2C(=O)[C@H]([C@@H](C)O)[C@H]12 | –
COc1ccc(C)cc1NC(=O)Cn1ncc2c(N3CCN(c4ccccn4)CC3)ncnc21 | –
Cc1ccc(-c2nc(C)c(CCNC(=O)C(=O)Nc3ccc4c(c3)OCO4)s2)cc1 | –
CCOc1ccc(-c2nc3c(s2)CN(S(=O)(=O)c2ccc(OCC)cc2)CC3)cc1 | –
CNc1ncc(CN(C)C(=O)C(c2cccc(C)c2)N(C)C)cn1 (centres undefined) | –
CCC(C)[C@H]1O[C@]2(CC[C@@H]1C)C[C@@H]1C[C@@H](C/C=C(\C)[C@@H](OC3C[C@H](OC)C(O[C@H]4C[C@H](OC)[C@@H](O)[C@H](C)O4)[C@H](C)O3)[C@@H](C)/C=C/C=C3\CO[C@@H]4[C@H](O)C(C)=C[C@@H](C(=O)O1)[C@]34O)O2 (some centres undefined) | -80.0
CCOc1ccc(C2c3[nH]c4ccccc4c3CCN2C(=O)c2ccncc2)cc1 (centres undefined) | –
SMILES | Tg IFNy HTS
Cc1ccc(-c2nnc(-c3nc(NCCCN4CCCC4=O)c4ccccc4n3)o2)cc1 | –
Cc1ccccc1C1(O)CCN(C(=O)c2cn3cccnc3n2)C1 (centres undefined) | –
CCC(CO)N(Cc1ccsc1)C(=O)c1ccc2nc(C)[nH]c2c1 (centres undefined) | –
COCCN(Cc1ccc2c(c1)CCCN2C)S(=O)(=O)c1ccc2[nH]c(=O)ccc2c1 | –
CCOC(=O)N1CCC2(CC1)OC(=O)C(C)=C2C(=O)Nc1ccc(F)cc1F | –
COc1ccc2[nH]c(-c3nc(CCN(C)C(=O)c4ccncc4)no3)cc2c1 | –
CC(C)N(C)Cc1ncn2c1CN(C(=O)c1ccncc1F)CCC2 | –
Cc1oc(-c2ccc(OC(C)C)cc2)nc1Cn1c(=O)c2cccnc2n(-c2ccccc2)c1=O | –
CCN1CC2(CCN(C(=O)C3CCC(=O)N3)CC2)COc2ccccc2S1(=O)=O (centres undefined) | –
CC(C)c1cn(CC(=O)Nc2ccc(CN3C(=O)NC(C)(C)C3=O)cc2)nn1 | –
CN(Cc1nc(-c2ccccc2)no1)C(=O)C1CC2(CCNCC2)CN1 (centres undefined) | –
Cc1csc(NC(=O)CN2CCC(c3ccc(F)cc3)CC2)n1 | –
Cc1ccc(C2c3[nH]c4ccccc4c3CCN2C(=O)c2ccccc2Br)cc1 (centres undefined) | –
CCc1ccccc1OC[C@@H](O)CN[C@H]1CCCc2ccccc21 | -80.5!
O=C(c1cccc(Cl)c1)N1CCc2c([nH]c3ccccc23)C1c1cccnc1 (centres undefined) | -82
Cc1nccn1Cc1ccccc1C(=O)NC(c1ccc(F)cc1)C(C)C (centres undefined) | –
O=C1NCN(c2ccccc2)C12CCN(CCCC(c1ccc(F)cc1)c1ccc(F)cc1)CC2 | -80.9
CC(/C=C1\SC(=O)N(CCCC(=O)O)C1=O)=C\c1ccccc1 | -82
O=C(c1ccccc1C(F)(F)F)N1CCC2(CC1)Nc1ccc(Cl)cc1-n1cccc12 | –
CN(C)S(=O)(=O)CCCN1CCC2(CC1)c1ccccc1CC2O (centres undefined) | –
C=CCN1C(=O)CC[C@H]2[C@@H]1CCN2C(=O)N(C)C | –
CCN1CCC2(CC1)CC(NC(=O)c1cnc[nH]1)c1ccccc1O2 (centres undefined) | –
COc1ccc(S(=O)(=O)Nc2ccc3c(c2)C(=O)N([C@@H](C)CO)C[C@H](C)[C@@H](CN(C)Cc2ccc(C(F)(F)F)cc2)OCCCC[C@@H](C)O3)cc1 | -86
CCOc1ccc2oc(C)c(C(=O)N3CCN4C(=O)CNC(=O)C4C3)c2c1 (centres undefined) | –
CCOC(=O)C1(Cc2cccc(Cl)c2)CCCN(C(=O)Cc2cnc3ncnn3c2)C1 (centres undefined) | –
SMILES | Tg IFNy HTS
FC(F)(F)c1cc(N/N=C2/CCSc3sccc32)cc(C(F)(F)F)c1 | -103.2
CN(C)CCCNC(=O)c1cc(-c2cnc(-c3ccccc3)nc2)cn1C | –
CS(=O)(=O)N1CCC2(CC1)CC(NCc1cccs1)c1ccccc12 (centres undefined) | -94
O=C(Cn1ncc2c(N3CCCC3)ncnc21)Nc1ccc(OC(F)(F)F)cc1 | –
CNc1cc2c(Nc3cccc(Br)c3)ncnc2cn1 | –
CCC(=O)N1C[C@H]2CCC[C@]2(COc2ccccn2)C1 | –
O=C(NCCN1CCC(O)(c2ccc(F)cc2)CC1)c1c(F)cccc1F | –
COc1cccc(-c2noc(-c3c(O)c4cc(F)ccc4n(C)c3=O)n2)c1 | –
Cc1c(C(=O)N2CCC(C)CC2)oc2ccc3c(c12)C(O)CC1(CCCCC1)O3 (centres undefined) | -99.9
CCOC(=O)c1cnc(SC)nc1Nc1ccccc1 | –
Cc1cnc(CNC(=O)c2nc(-c3cn(Cc4ccccc4)c(C)n3)n3ccccc23)cn1 | –
CCN1CCN(Cc2ccc(NC(=O)CN3C(=O)CCc4cc(Br)ccc43)cc2)CC1 | -92.3
COc1ccc(NC(=O)CN2CCC3(CC2)N=C(c2cccc(Cl)c2)C(=O)N3)cc1 | –
O=C(Nc1ccccc1)Nc1nc(=O)c2ccccc2s1 | –
CO[C@@H]1CCN(C(=O)c2cc(C3CC3)on2)C[C@@H]1Cc1cccc(C)c1 | –
COc1cccc(Cn2cc(NC(=O)C3(c4cc(C)cc(C)c4)CCOCC3)cn2)c1 | –
Cc1nc(-c2ccc(F)cc2)sc1CCNS(=O)(=O)c1ccccc1Cl | –
CCn1c(=O)c(-c2nc(-c3ccc(C)cc3)no2)c(O)c2ccc(F)cc21 | –
COCc1nnc2n1CCN(Cc1ccsc1)C2 | –
CCOCC1CN(Cc2cc(C)on2)Cc2cn(CC)nc21 (centres undefined) | –
Cn1cc(N2C(=O)CC3C2CCN3C(=O)Cc2cccc(F)c2)cn1 (centres undefined) | –
CCC(C)n1ncn(-c2ccc(N3CCN(c4ccc(OCC5COC(Cn6cncn6)(c6ccc(Cl)cc6Cl)O5)cc4)CC3)cc2)c1=O (centres undefined) | -95.1
COc1cccc(-c2nc(Cn3nnc(C(=O)Nc4ccc(C)c(F)c4)c3C)c(C)o2)c1OC | –
CCc1ccccc1NC(=O)N1CCC2(CC1)c1cccn1-c1ccc(C)cc1N2CC | –
COc1ccc(CNC(=O)c2nc(Nc3ccccc3)c3ccccc3n2)c(OC)c1 | –
COc1ccccc1CC(=O)Nc1ccc(-c2nc(Cn3cc(C)cn3)c(C)o2)cc1 | -95
COc1ccc(Cl)cc1C(=O)NCCc1ccc(C(=O)O)cc1 | –
CCOc1ccc(-c2noc(-c3c(O)c4cccc(Cl)c4[nH]c3=O)n2)cc1 | –
Cc1cc(-c2ccc3c(c2)OCCO3)cnc1N | –

High-throughput results as filed in PubChem BioAssay.
